# Screening results from PubChem BioAssay.
# In the library only some 1.6% were active in any assay of this set; here they are far more common.
# OPRM1-OPRD1 ag – OPRM1-OPRD1 heterodimerization agonism. P35372+P41143. cells, luminescence. activation, % at 9.3 µM. actives 0.3% (n = 340,000). AID 504326; in the data active = activation above about 18%;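 also: 0% = vehicle-treated cells and 100% = reference agonist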
# Target sequence (P35372 whole entry, looked up): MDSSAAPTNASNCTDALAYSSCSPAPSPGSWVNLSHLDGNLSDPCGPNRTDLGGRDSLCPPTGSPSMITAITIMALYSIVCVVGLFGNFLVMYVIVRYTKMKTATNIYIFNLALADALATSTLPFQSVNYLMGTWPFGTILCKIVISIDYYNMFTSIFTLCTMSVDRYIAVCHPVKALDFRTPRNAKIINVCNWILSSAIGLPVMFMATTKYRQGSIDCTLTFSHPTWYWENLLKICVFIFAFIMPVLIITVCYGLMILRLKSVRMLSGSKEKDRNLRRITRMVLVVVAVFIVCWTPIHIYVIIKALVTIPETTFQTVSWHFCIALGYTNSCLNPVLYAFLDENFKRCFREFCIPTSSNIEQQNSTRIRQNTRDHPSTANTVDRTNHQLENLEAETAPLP
# Target sequence (P41143 whole entry, looked up): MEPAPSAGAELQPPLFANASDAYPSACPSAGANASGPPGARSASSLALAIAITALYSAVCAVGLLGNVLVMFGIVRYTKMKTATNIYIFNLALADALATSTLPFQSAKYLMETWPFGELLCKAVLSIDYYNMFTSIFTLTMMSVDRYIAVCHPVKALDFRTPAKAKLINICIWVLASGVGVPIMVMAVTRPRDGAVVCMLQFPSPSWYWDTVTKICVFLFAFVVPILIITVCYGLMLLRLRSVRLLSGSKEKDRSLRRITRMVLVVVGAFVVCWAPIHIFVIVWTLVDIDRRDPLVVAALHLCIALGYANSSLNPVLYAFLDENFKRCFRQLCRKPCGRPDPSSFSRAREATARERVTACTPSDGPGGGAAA
# PolyA inhibitor – blocks polyadenylation in yeast reporter cells; S. cerevisiae SKY197-pL101 polyadenylation reporter, beta-gal luminescence; efflux-impaired pdr1/pdr3 knockout yeast; score 100 = 6 SD above DMSO; activity score, % at 12 µM; actives 0.02% (n = 300,000);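 active = lowest replicate activity score at least 50, where 100 means six control SD above control mean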;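 also: yeast exposed to compound for 9 h at 30 °C; higher score means more reporter readthrough which indicates perturbed polyadenylation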
# MOR-DOR inv ag – inverse agonists of human mu-delta opioid receptor heterodimerization. P35372+P41143. cell-based MOR-DOR heterodimer luminescence, inverse agonism. inhibition, % at 9.3 µM. actives 0.21% (n = 340,000). AID 504357; in the data active = inhibition above about 22%, passing the limit was not always enough;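 also: 0% = cells with DMSO and 100% = wells without cells with DMSO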
# NALP1 yeast inh – inhibitors of NALP1 inflammasome in yeast | inhibition, % at 10 µM | actives 0.61% (n = 280,000) | S. cerevisiae NALP1/ASC/caspase-1 growth, X-gal OD620, 72 h | AID 2071; in the data active = inhibition mostly above about 24%, no sharp cut-off; inactive = mostly below about 32%
# HTR5A inv ctr – HTR5A inverse agonism, opioid heterodimer counter-screen; P47898; HTR5A cell line, luminescence; inhibition, % at 9.3 µM; actives 0.083% (n = 340,000); AID 504634; in the data active = inhibition mostly above about 23%, no sharp cut-off; inactive = mostly below about 18%;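 also: 0% = cells with DMSO and 100% = no-cell wells with DMSO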
# HTR5A ag ctr – HTR5A agonism, opioid heterodimer counter-screen | P47898 | HTR5A agonist assay, luminescence, cell-based | activation, % at 9.3 µM | actives 0.61% (n = 340,000) | AID 504692; in the data active = activation mostly above about 9.5%, no sharp cut-off; inactive = mostly below about 7.6%;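 also: 0% = cells with vehicle only and 100% = reference agonist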
# OPRM1-D1 inv cf – confirmation of human OPRM1-OPRD1 heterodimerization inverse agonists. shares compounds with MOR-DOR inv ag. cells expressing OPRM1/OPRD1 heterodimer, luminescence. inhibition, % at 9.3 µM. actives 20% (n = 580). AID 504900; in the data active = inhibition above about 32%;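 also: 0% = cells with DMSO and 100% = wells lacking cells with DMSO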
# HTR5A inv count – HTR5A inverse agonism, opioid heterodimer counter-screen. 580 tested, under 10 active. inhibition, % at 9.3 µM. shares compounds with MOR-DOR inv ag. HTR5A-expressing cells, luminescence; call rule not given here;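 also: 0% = cells with DMSO and 100% = no-cell wells with DMSO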
# * marks the source's active call; other numbers are inactive results; i = inactive; ? = inconclusive; . = no result given.
SMILES,OPRM1-OPRD1 ag,PolyA inhibitor,MOR-DOR inv ag,NALP1 yeast inh,HTR5A inv ctr,HTR5A ag ctr,OPRM1-D1 inv cf,HTR5A inv count
Cc1ccc([N+](=O)[O-])cc1N=C1C(=O)Nc2ccccc21,-11,-10,50*,16,26,-7,-51,-101
O=C1[C@H]2[C@@H](/C=C/c3ccccc3)N3C(=O)CN(Cc4ccccn4)C(=O)[C@@]3(Cc3ccccc3)[C@H]2C(=O)N1c1ccccc1,-4,18,20,1,6,0,.,.
CC1=C(C)C(=O)C(N2CCOCC2)=CC1=O,-7,-2,47*,29,-10,4,-20,-259
COc1ccc(/C=N\NC(=O)CNC(=O)C(c2ccccc2)c2ccccc2)cc1[N+](=O)[O-],1,9,-4,29,-14,5,.,.
CCc1cccc2c1NC(=O)C2=O,-12,.,61*,.,14,-3,i,-1
O=C1C(=O)N(CCCc2ccccc2)c2ccccc21,-9,-2,43*,11,5,-3,90*,2
CCCn1c2ccccc2c2nnc(SCC(=O)Nc3ncccn3)nc21,-7,-10,32*,5,23,-2,3,20
O=C(Nc1ccc2c(c1)OCO2)C1COc2ccccc2O1 (stereo unspecified),-2,38,10,14,4,4,.,.
OC(COC1CCCCC1)CN1CCN(c2ccccc2)CC1 (stereo unspecified),-1,.,6,.,-27,-2,.,.
CC1=NC(C)(C)CC2CCC(O)C12 (stereo unspecified),-3,.,13,.,-13,3,.,.
CS(=O)(=O)Nc1cccc(C(=O)CC2(O)C(=O)Nc3ccc(Br)cc32)c1 (stereo unspecified),-7,-4,35*,7,-8,3,4,2
O=C(Nc1ccccc1)c1ccc2ccccc2n1,5,-3,-23,12,17,-3,.,.
CC(=O)OCC1(C)CN(c2ccccc2)N(C(C)=O)C1=O (stereo unspecified),-8,12,40*,-2,11,-5,-52,-202
CCc1ccc(CNC(=O)C2Cc3cc(S(=O)(=O)N4CCCC4)ccc3N2C(C)=O)cc1 (stereo unspecified),-3,-7,13,16,1,-4,.,.
Cc1cc(F)ccc1S(=O)(=O)N1CCCOC1CNC(=O)C(=O)NCCCN1CCOCC1 (stereo unspecified),-4,20,21,8,-11,2,.,.
Cc1nn(CCC(=O)NNC(=S)Nc2ccccc2)c(C)c1Br,-6,15,30*,23,23,1,-156,-10
Cc1cccc2nc3c(nc12)-c1ccccc1C3=O,-8,-16,40*,.,-14,0,23,3
CC1CCCC=CC2CC(OC(=O)CN(C)C)CC2C(O)C=CC(=O)O1 (stereo unspecified),-6,.,28,.,-5,1,.,.
O=C(O)c1ccccc1C(=O)NNc1ccc(Cl)cc1,-7,-42,39*,19,-10,0,9,-10
O=C(c1ccco1)C(O)c1ccco1 (stereo unspecified),-14,3,70*,-3,35*,-10,-444,-54
O=C(C(=O)c1cccnc1)c1cccnc1,-7,-3,36*,.,13,-3,i,2
CC(=O)c1cccc(N2C(=O)Nc3ccccc3N2O)c1,-1,2,9,11,1,1,.,.
CCOc1ccccc1OCCCC(=O)N1CCN(S(=O)(=O)c2ccc(C)cc2C)CC1,4,.,-17,.,13,-5,.,.
C/C(=C\C(=S)Nc1ccccc1)Nc1ccccc1,-6,1,31*,23,14,-10,-22,2
CNc1sc(C(=O)c2ccccc2F)c(N)c1-c1nc2ccccc2s1,-9,-32,48*,25,23,-6,-54,-23
SMILES,OPRM1-OPRD1 ag,PolyA inhibitor,MOR-DOR inv ag,NALP1 yeast inh,HTR5A inv ctr,HTR5A ag ctr,OPRM1-D1 inv cf,HTR5A inv count
CCN(CC)CCCNC(=S)N1CCn2c(nc3ccccc32)C1,.,-2,.,-14,.,.,.,.
O=C(OCc1nc2ccccc2s1)c1ccc(Br)o1,1,7,-5,9,-2,0,.,.
Cc1ccc2cc(CN(Cc3ccc(F)cc3)Cc3nnnn3C3CCCC3)c(=O)[nH]c2c1,5,?,-32,2,7,-3,.,.
CCOCCCNC(=S)NNC(=O)CCn1nc(C)c(Br)c1C,-8,10,45*,-10,5,-3,-13,-16
CC[C@]12c3[nH]c4cc(-c5ccco5)ccc4c3CCN1C(=O)[C@@H](CC(=O)NCC13CC4CC(CC(C4)C1)C3)C[C@@H]2C(=O)N1CCN(C(=O)C2CC2)CC1,-1,.,5,.,-16,5,.,.
C/C(=N\N1CCN(c2ccccc2)CC1)c1ccncc1,-2,13,11,-7,2,-1,.,.
COc1ccc(N2CCN(C(=O)CCCOc3cc(=O)n(C)c4ccccc34)CC2)cc1,-7,-7,34*,22,17,-6,-1,-4
CCCCC(=O)Nc1cccc(-c2nn3c(C)nnc3s2)c1,1,-23,-3,22,3,-2,.,.
COC(=O)c1cn(NC(=O)c2ccccc2[N+](=O)[O-])c(=O)c2ccccc12,-3,.,16,16,2,-1,.,.
O=C(NCc1ccc2c(c1)OCO2)c1nc(S(=O)(=O)Cc2ccccc2F)ncc1Cl,-6,-15,32*,7,4,-1,9,-3
COc1ccc(Br)cc1/C=N/NC(=O)c1cc(Br)ccc1O,.,12,.,0,.,.,.,.
CCOc1ccccc1NC(=O)C1CCCN(S(=O)(=O)c2ccc3c(c2)C(C)(C)C(=O)N3C)C1 (stereo unspecified),0,-6,1,21,-22,8,.,.
Fc1ccccc1NC(=S)NNc1ncc(C(F)(F)F)cc1Cl,-8,1,44*,20,16,-8,-59,-2
CCc1nnc(NC(=O)CSc2nnc(Cc3cc(=O)[nH]c(=O)[nH]3)n2-c2cccc(OC)c2)s1,-1,18,6,6,8,-3,.,.
O=C(CSc1nc2ccccc2[nH]1)N1CCN(c2ccccc2)CC1,0,-4,-1,16,28,0,.,.
O=C(CC1(O)C(=O)Nc2cc(Cl)cc(Cl)c21)c1ccncc1 (stereo unspecified),-5,-3,29*,4,1,-2,-4,-9
O=C(Nc1nc(-c2ccccc2)ns1)c1ccncc1,-2,4,9,.,-4,1,.,.
O=C(CN1C(=O)C(=O)c2ccccc21)NCCc1ccccc1,-11,18,56*,-30,25,-9,9,11
